In PubChem BioAssay (Tox21):
“And” between values parts separate entries of the source, which are not always exact repeats. Equal values may be shown once. Results filed as inconclusive are left out. Where a structure was tested more than once in an assay, its records may differ in their call. The source made the active and inactive calls. Unless noted, calls come from the whole dose curve.

What was measured:
[1] = Nuclear factor erythroid 2-related factor 2/antioxidant responsive element (Nrf2/ARE) small molecule agonists: qHTS cell viability counter screen in human keratinocytes (AID 1919968; active = well fitted curve in the direction sought with a large enough effect in the repeat runs; an effect the other way counts as inactive or inconclusive; note: nearly all actives have a fitted effect of over 55% in size; note: potency is the fitted concentration of half-maximal effect)
Method in brief: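 After a 5 h attachment period, ARE-reporter keratinocytes were dosed with compounds in DMSO and then cultured 23 h at 37 C. Cell viability came from CellTiter-Fluor signal read after a further 1 h.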

[2] = Nuclear factor erythroid 2-related factor 2/antioxidant responsive element (Nrf2/ARE) small molecule agonists: luciferase reporter gene qHTS assay in human keratinocytes (AID 1919969); note: nearly all actives have a fitted effect of over 35% in size; note: potency is the fitted concentration of half-maximal effect
[3] = target: Gonadotropin-releasing hormone receptor (Homo sapiens) (UniProt P30968); assay: Human gonadotropin-releasing hormone receptor (GnRHR) small molecule agonists, calcium flux assay in GnRHR-HEK293 cells (AID 1920063); note: nearly all actives have a fitted effect of over 35% in size
Method in brief: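 We seeded human GnRHR-expressing HEK293 cells for 18 hours, loaded them with calcium dye for an hour at 37 C, added test compounds, and recorded fluorescence intensity kinetically for three minutes.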

[4] = target: KiSS-1 receptor (Homo sapiens) (UniProt Q969F8); assay: Human kisspeptin (KISS1R) small molecule agonists, calcium flux assay in KISS1R-HEK293 cells (AID 1920064; active = well fitted curve in the direction sought with a large enough effect in the repeat runs; an effect the other way counts as inactive or inconclusive)
Method in brief: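 Kinetic calcium assay, 1 s sampling over 3 min at Ex/Em 480/540, in HEK293 cells engineered with human KISS1R; compounds delivered in DMSO after 1 h dye loading.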

[5] = G protein-coupled receptor (GPCR) small molecule agonists, calcium flux assay: HEK293 wild type cell line counter screen (AID 1920065)
Method in brief: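 Calcium-sensitive dye, loaded 1 h at 37 C into cells cultured 18 h, reports compound-evoked calcium release as fluorescence (Ex/Em 480/540), measured over 3 min. Agonist mode; 15-point titrations, triplicate.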

[6] = p53 small molecule agonists, cell-based qHTS assay with human liver microsomes (AID 1963577)
Method in brief: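 Compounds act here after metabolic activation: human liver microsomes and NADPH, both at 0.5 mg/mL final, were co-added to p53RE-bla cells. Incubation ran 16 h at 37 C, followed by LiveBLAzer detection.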

[7] = p53 small molecule agonists, cell-based qHTS assay with rat liver microsomes (AID 1963578)
Method in brief: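 Read-out is beta-lactamase reporter fluorescence (LiveBLAzer, 2 h, room temperature, dark) in p53RE-bla cells treated 16 h at 37 C with compound, rat liver microsomes and NADPH, both 0.5 mg/mL final.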

[8] = p53 small molecule agonists, cell-based qHTS assay: qHTS cell viability counter screen (AID 1963581); note: nearly all actives have a fitted effect of over 45% in size
Method in brief: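 Following 5 h attachment, HCT-116 p53RE-bla cells took up compound for 16 h at 37 C; the reporter was read with B/G FRET substrate (2 h RT), and viability then via CellTiter-Glo ATP luminescence.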

[9] = p53 small molecule agonists, cell-based qHTS assay (AID 1963582; active = well fitted activation curve with a large enough effect in the signal ratio in the repeat runs, not every such curve was filed as active; the % refers to the signal ratio)
Method in brief: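 In this cell-based concentration-response screen, a p53 response element drives beta-lactamase; cells received DMSO-borne compounds after 5 h culture and were incubated a further 16 h before FRET substrate development.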

[10] = target: 5-hydroxytryptamine receptor 2A (Homo sapiens) (UniProt P28223); assay: 5-hydroxytryptamine receptor 2A (HTR2A) small molecule antagonists, cell-based qHTS assay (AID 1963586); note: nearly all actives have a fitted effect of over 45% in size
Method in brief: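 Antagonist-mode intracellular calcium assay: DOI (4 nM) added after 5 min compound pre-incubation at room temperature to dye-loaded HTR2A-CHO cells. Fluorescence followed for 3 min, sampled every second.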

[11] = target: 5-hydroxytryptamine receptor 2A (Homo sapiens) (UniProt P28223); assay: 5-hydroxytryptamine receptor 2A (HTR2A) small molecule agonists, cell-based qHTS assay (AID 1963587); note: nearly all actives have a fitted effect of over 30% in size
Method in brief: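 HTR2A-CHO cells, plated 18 h at 37 C/5% CO2, dye-loaded 1 h at 37 C; compounds in DMSO added by pin tool (agonist mode). Intracellular calcium flux read as kinetic fluorescence on FDSS over 2 min at 1 s intervals.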

[12] = target: Muscarinic acetylcholine receptor M1 (Homo sapiens) (UniProt P11229); assay: Cholinergic receptor muscarinic 1 (CHRM1) small molecule antagonists, cell-based qHTS assay (AID 1963588); note: nearly all actives have a fitted effect of over 40% in size; note: potency is the fitted concentration of half-maximal effect
Method in brief: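 CHRM1-CHO calcium-flux assay, antagonist mode. Cells were seeded 18 h, dye-loaded 1 h at 37 C and given compound for 5 min at RT, then acetylcholine was added at 50nM. FDSS fluorescence was read 3 min; 15 concentrations, three runs.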

[13] = target: Muscarinic acetylcholine receptor M1 (Homo sapiens) (UniProt P11229); assay: Cholinergic receptor muscarinic 1 (CHRM1) small molecule agonists, cell-based qHTS assay (AID 1963589); note: nearly all actives have a fitted effect of over 35% in size
Method in brief: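 Measures agonist-induced intracellular calcium rise. Stable human CHRM1 CHO line, 1 h dye load at 37 C, compounds from DMSO, kinetic fluorescence read.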

[14] = cAMP Responsive Elements (CRE) small molecule agonists, cell-based qHTS assay (AID 1963590)
Method in brief: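 A CRE-responsive beta-lactamase reporter in HEK 293T cells was used. Treatment ran 3 h at 37 C; detection used LiveBLAzer B/G FRET substrate for 2 h at room temperature.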

[15] = cAMP Responsive Elements (CRE) small molecule antagonists, cell-based qHTS assay (AID 1963591; active = well fitted inhibition curve with a large enough effect in the signal ratio in the repeat runs, not every such curve was filed as active; the % refers to the signal ratio)
Method in brief: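 HEK293T cells carrying a CRE-driven beta-lactamase reporter receive compound and NKH477 (0.25 uM final) for 3 h. Fluorescence from LiveBLAzer B/G FRET substrate is read after 2 h at room temperature.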

[16] = target: Beta-2 adrenergic receptor (Homo sapiens) (UniProt P07550); assay: Adrenergic beta2 receptor (ADRB2) small molecule antagonists, cell-based qHTS assay (AID 1963592); note: nearly all actives have a fitted effect of over 50% in size; note: potency is the fitted concentration of half-maximal effect
Method in brief: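 Cells (CHO, stable ADRB2 overexpression) incubated 18-20hr at 37C; compounds added from DMSO; agonist mix (1nM isoproterenol, 100uM IBMX, 25uM Ro-20-1724) added; 0.5hr RT; d2-cAMP and anti-cAMP-cryptate added; 1hr RT; 665/615 nm read.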

[17] = target: Beta-2 adrenergic receptor (Homo sapiens) (UniProt P07550); assay: Adrenergic beta2 receptor (ADRB2) small molecule agonists, cell-based qHTS assay (AID 1963593);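 note: CHO cells stably overexpressing human ADRB2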
Method in brief: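 CHO cells stably over-expressing ADRB2 were plated overnight at 37C, then dosed with compounds plus a stimulation mix containing 100uM IBMX and 25uM Ro-20-1724 for 0.5hr at room temperature. cAMP was measured by HTRF competition, 1hr.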

[18] = target: D(2) dopamine receptor (Homo sapiens) (UniProt P14416); assay: Dopamine D2 receptor (DRD2) small molecule antagonists, cell-based qHTS assay (AID 1963595; active = well fitted inhibition curve with a large enough effect in the signal ratio in the repeat runs, with a control signal flat; the % refers to the signal ratio; note: potency is the fitted concentration of half-maximal effect)
Method in brief: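 HTRF cAMP read-out at 665 and 620 nm emission (340 nm excitation). Antagonist mode: compounds were tested against 12 nM quinpirole in DRD2-HEK293 cells, with 200 nM NKH477 raising cAMP and 0.1 mM Ro20-1724 blocking its breakdown.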

[19] = p53 small molecule agonists, cell-based qHTS assay with human liver microsomes: qHTS cell viability counter screen (AID 1963579); note: nearly all actives have a fitted effect of over 45% in size
Method in brief: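 Cells carrying the p53 response-element beta-lactamase reporter are treated for 16 h at 37 C with test compounds in the presence of human liver microsomes and NADPH (both 0.5 mg/mL final); ATP-based CellTiter-Glo luminescence then reports viability.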

[20] = target: D(2) dopamine receptor (Homo sapiens) (UniProt P14416); assay: Dopamine D2 receptor (DRD2) small molecule agonists, cell-based qHTS assay (AID 1963594); note: nearly all actives have a fitted effect of over 35% in size
Method in brief: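 HEK293 cells stably expressing DRD2 were cultured 24 h at 37 C, then given Ro20-1724 (0.1 mM final) and compounds for 10 min at room temperature. NKH477 (200nM) was then added for 30 min. cAMP was read by HTRF.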

Measured: Potency

5-hydroxytryptamine receptor 2A (Homo sapiens), sequence (P28223 whole entry, looked up): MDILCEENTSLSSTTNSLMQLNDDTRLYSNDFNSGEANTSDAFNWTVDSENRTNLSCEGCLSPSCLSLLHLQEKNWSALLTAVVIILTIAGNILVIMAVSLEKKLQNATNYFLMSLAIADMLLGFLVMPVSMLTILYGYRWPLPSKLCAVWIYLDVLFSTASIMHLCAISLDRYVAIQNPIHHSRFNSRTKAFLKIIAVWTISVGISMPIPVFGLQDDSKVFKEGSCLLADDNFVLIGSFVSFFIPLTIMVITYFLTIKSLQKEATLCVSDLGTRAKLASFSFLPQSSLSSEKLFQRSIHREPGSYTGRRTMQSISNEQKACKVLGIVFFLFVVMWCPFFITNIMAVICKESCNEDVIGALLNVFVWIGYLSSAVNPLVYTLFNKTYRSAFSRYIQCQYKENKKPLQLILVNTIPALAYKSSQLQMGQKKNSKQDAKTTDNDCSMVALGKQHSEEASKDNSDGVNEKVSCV
Gonadotropin-releasing hormone receptor (Homo sapiens), sequence (P30968 whole entry, looked up): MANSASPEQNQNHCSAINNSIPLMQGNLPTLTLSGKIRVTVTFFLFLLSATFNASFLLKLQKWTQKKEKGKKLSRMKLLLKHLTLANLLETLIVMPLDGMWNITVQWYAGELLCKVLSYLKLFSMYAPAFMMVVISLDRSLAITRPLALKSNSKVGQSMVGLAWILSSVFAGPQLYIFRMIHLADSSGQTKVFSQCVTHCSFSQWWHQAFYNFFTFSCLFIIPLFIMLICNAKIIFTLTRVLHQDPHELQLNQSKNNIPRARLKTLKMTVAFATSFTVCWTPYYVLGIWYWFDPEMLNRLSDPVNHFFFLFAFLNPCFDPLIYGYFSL
KiSS-1 receptor (Homo sapiens), sequence (Q969F8 whole entry, looked up): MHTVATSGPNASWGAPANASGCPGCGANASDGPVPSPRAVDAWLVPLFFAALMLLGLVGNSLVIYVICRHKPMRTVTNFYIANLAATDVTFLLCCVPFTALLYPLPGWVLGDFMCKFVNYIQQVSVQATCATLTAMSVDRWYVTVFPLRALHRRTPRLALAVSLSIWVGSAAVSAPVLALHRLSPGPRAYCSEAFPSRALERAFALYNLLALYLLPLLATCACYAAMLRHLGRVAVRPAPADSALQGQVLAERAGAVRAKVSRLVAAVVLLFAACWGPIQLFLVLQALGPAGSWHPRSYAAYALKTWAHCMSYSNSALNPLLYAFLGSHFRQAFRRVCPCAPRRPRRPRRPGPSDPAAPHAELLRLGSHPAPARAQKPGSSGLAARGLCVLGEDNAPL
Beta-2 adrenergic receptor (Homo sapiens), sequence (P07550 whole entry, looked up): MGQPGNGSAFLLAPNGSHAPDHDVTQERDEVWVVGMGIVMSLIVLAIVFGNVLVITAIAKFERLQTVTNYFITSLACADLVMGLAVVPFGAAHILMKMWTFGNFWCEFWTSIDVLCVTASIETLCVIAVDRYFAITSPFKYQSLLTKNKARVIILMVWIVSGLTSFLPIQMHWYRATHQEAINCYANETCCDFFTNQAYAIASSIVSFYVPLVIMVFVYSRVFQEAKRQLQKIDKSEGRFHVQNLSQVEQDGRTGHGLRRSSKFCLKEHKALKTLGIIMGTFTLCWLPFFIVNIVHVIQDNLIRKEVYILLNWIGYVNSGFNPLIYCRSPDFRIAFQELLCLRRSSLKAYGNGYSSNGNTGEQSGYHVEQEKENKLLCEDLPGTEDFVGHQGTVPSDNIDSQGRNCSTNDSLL
D(2) dopamine receptor (Homo sapiens), sequence (P14416 whole entry, looked up): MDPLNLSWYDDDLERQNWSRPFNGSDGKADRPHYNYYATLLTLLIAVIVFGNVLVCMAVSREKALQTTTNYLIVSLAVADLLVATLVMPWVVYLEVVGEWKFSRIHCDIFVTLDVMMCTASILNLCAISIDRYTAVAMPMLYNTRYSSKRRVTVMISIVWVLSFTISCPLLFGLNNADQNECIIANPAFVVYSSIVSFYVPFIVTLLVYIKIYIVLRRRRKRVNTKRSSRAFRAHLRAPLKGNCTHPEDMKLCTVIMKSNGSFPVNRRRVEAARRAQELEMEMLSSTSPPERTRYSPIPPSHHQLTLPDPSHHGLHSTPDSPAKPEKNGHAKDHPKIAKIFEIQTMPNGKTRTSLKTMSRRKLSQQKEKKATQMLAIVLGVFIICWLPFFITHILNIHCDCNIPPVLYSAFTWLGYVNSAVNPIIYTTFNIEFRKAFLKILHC
Muscarinic acetylcholine receptor M1 (Homo sapiens), sequence (P11229 whole entry, looked up): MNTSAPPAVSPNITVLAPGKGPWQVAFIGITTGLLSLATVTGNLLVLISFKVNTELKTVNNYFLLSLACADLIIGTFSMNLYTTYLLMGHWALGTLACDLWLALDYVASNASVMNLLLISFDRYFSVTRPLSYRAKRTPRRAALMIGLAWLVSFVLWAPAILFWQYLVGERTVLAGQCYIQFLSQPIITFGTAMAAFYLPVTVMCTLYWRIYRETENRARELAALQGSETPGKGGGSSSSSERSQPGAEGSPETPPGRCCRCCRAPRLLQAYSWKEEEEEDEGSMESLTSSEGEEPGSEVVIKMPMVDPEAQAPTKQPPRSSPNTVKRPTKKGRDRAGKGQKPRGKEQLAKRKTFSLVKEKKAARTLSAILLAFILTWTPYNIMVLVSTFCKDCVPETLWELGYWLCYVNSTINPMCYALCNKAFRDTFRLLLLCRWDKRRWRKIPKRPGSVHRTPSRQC

OC1(c2ccc(Cl)cc2)CCNCC1
inactive: [1] | [2] | [3] | [4] | [5] | [6] | [7] | [8] | [9] | [10] | [11] | [12] | [13] | [14] | [15] | [16] | [17] | [18]

C[C@@H](O)[C@H]1C(=O)N2C(C(=O)O)=C(SCCN=CN)C[C@H]12
inactive: [1] | [2] | [3] | [4] | [5] | [6] | [19] | [8] | [9] | [10] | [11] | [12] | [13] | [14] | [15] | [16] | [17] | [20] | [18]

Clc1nc2ccccc2s1
inactive: [1] | [2] | [3] | [4] | [5] | [6] | [7] | [8] | [10] | [11] | [12] | [13] | [14] | [15] | [16] | [20]

COC(=O)c1sccc1S(N)(=O)=O
inactive: [1] | [2] | [3] | [4] | [5] | [6] | [7] | [8] | [10] | [11] | [12] | [13] | [15] | [16] | [20] | [18]

Cc1ccc(C(=O)C(=O)O)cc1C
inactive: [1] | [2] | [3] | [4] | [5] | [6] | [7] | [8] | [9] | [10] | [12] | [14] | [15] | [16] | [17] | [20]

C/C=C/C(=O)CCCC
inactive: [1] | [2] | [3] | [4] | [5] | [6] | [7] | [8] | [9] | [10] | [12] | [13] | [14] | [15] | [16] | [20] | [18]

O=C(CCNNC(=O)c1ccncc1)NCc1ccccc1
inactive: [1] | [2] | [3] | [4] | [5] | [6] | [7] | [8] | [9] | [10] | [11] | [13] | [15] | [16]

C=CC(=O)O[C@H]1C[C@@H]2CC[C@@]1(C)C2(C)C
inactive: [1] | [2] | [3] | [4] | [5] | [6] | [7] | [8] | [9] | [10] | [11] | [12] | [15] | [16] | [17] | [20] | [18]

O=[N+]([O-])c1ccc(Oc2ccc([N+](=O)[O-])cc2)cc1
inactive: [1] | [2] | [3] | [4] | [5] | [6] | [7] | [8] | [9] | [10] | [11] | [12] | [13] | [14] | [15] | [16] | [17] | [20] | [18]

CC[C@]1(O)C[C@@H]2CN(CCc3c([nH]c4ccccc34)[C@@](C(=O)OC)(c3cc4c(cc3OC)N(C)[C@H]3[C@@](O)(C(=O)OC)[C@H](OC(C)=O)[C@]5(CC)C=CCN6CC[C@]43[C@@H]65)C2)C1
inactive: [1] | [3] | [4] | [5] | [6] | [7] | [16] | [17] | [20]
active: [2] 211 nM and 596 nM

CCCOCCO
inactive: [1] | [2] | [3] | [4] | [5] | [6] | [7] | [9] | [10] | [11] | [14] | [15] | [16] | [17] | [20] | [18]
inactive and 12.5 nM (active): [12]

O=Cc1ccc([N+](=O)[O-])cc1
inactive: [1] | [2] | [3] | [4] | [5] | [6] | [7] | [8] | [9] | [11] | [12] | [13] | [14] | [15] | [16] | [20] | [18]

O=S(=O)(O)c1ccccc1O
inactive: [1] | [2] | [3] | [4] | [5] | [6] | [7] | [8] | [9] | [10] | [12] | [13] | [14] | [15] | [16] | [17] | [20] | [18]

CN(C)CCCNCCCN(C)C
inactive: [1] | [2] | [3] | [4] | [5] | [6] | [7] | [8] | [9] | [10] | [11] | [13] | [14] | [15] | [16] | [17] | [20] | [18]

O=C1c2ccccc2C(=O)C1c1ccc2cc(S(=O)(=O)O)cc(S(=O)(=O)O)c2n1
inactive: [2] | [3] | [4] | [5] | [6] | [7] | [8] | [9] | [10] | [11] | [13] | [14] | [15] | [16] | [17] | [20] | [18]
active: [1] 58.9 µM

O=C(Nc1ccc(Cl)cc1)Nc1ccc(Cl)c(Cl)c1
48.6 µM (active) and inactive: [18]
active: [16] 68.2 µM and 54.5 µM
inactive: [1] | [3] | [4] | [5] | [6] | [7] | [8] | [9] | [10] | [11] | [12] | [15] | [20]
21.6 µM (active) and inactive: [2]
